CYP2C9 inh: blockers of cytochrome P450 2C9 activity – biochemical, luminescence, ADME assay, primary screen; P11712; CYP2C9 Supersomes, luciferin-H conversion; inhibition, % at 5 µM; 96,000 tested, 20% active;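 active = blocking of liver enzyme CYP2C9 beyond about 50% at 5 µM, limit read from the data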
D1 mod: D1 CRE-luciferase signal change, two-sided – cell-based, HEK293 D1, dopamine EC30, D1 allosteric modulator project, primary screen | D(1A) dopamine receptor (Homo sapiens), P21728 | dopamine EC30 potentiation; actives deviate in either direction | B-score at 10 µM | 58,000 tested, 5.9% active;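 active = luminescence count or its row- and column-corrected plate score outside the 99.7% band of the plate's sample wells, on either side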
Target sequence (P21728 whole entry, looked up): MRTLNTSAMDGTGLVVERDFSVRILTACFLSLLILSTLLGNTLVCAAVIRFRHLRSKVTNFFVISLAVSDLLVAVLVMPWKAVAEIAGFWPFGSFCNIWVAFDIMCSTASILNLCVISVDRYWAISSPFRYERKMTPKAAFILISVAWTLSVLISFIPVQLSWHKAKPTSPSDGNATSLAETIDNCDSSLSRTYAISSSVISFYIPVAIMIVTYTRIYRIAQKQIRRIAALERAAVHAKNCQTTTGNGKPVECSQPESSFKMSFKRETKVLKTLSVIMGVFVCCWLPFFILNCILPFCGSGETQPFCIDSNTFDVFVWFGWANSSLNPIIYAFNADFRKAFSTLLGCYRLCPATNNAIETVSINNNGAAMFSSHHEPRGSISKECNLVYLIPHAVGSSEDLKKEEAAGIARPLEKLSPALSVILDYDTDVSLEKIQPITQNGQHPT
CYP2C19 inh: blockers of cytochrome P450 2C19 activity – biochemical, luminescence, ADME assay, primary screen. CYP2C19 Supersomes, luciferin-H EGE luminescence, 30 min. inhibition, % at 5 µM. 96,000 tested, 21% active;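 active = CYP2C19 inhibition above a set limit at 5 µM in the primary screen, cut at about 50% in these data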;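 note: plate controls were negative control wells for no effect and 2.5 mM tranylcypromine positive control for full effect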
CYP2C9 act: human CYP2C9 activators, primary screen, biochemical, luminescence; recombinant CYP2C9, luciferin-H conversion; active compounds read high; factor 1 = untreated enzyme, 0 = blocked; activation factor at 5 µM; 96,000 tested, 1.4% active;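 active = activation factor of 2 or more for CYP2C9 at a 5 µM dose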;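 note: 0 = sulfaphenazole-blocked wells and 1 = vehicle-only wells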
hDAT+cocaine: changed hDAT dopamine uptake under cocaine IC80, either direction, primary screen, cocaine antagonist project, cell-based, LLC-PK1 hDAT, [14C]-dopamine uptake, MLSMR; Sodium-dependent dopamine transporter (Homo sapiens), Q01959; 110,000 tested, 1.3% active; B-score at 10 µM; LLC-PK1 hDAT cells, [14C]-dopamine uptake with cocaine IC80; actives deviate in either direction; AID 449768, 2010;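 active = Z score or B-score, a plate-position-corrected score, falls beyond the plate's 99.7% confidence bounds, in either direction; inactive = both scores lie inside the 99.7% bounds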;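 note: scored against the spread of the other compound wells on the same plate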
CYP2C19 act: human CYP2C19 activators, primary screen, biochemical, luminescence; Cytochrome P450 2C19 (Homo sapiens), P33261; recombinant CYP2C19, luciferin-H EGE luminescence; active compounds read high; 0 = fully inhibited enzyme, 1 = untreated enzyme; activation factor at 5 µM; 96,000 tested, under 10 active; AID 1025, 2008;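 active = activation factor of at least 2 at 5 µM in the primary screen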;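 note: 0 = wells with 2.5 mM tranylcypromine and 1 = vehicle-only wells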
The depositor's hits bear a star; . = no result given. Only some compounds are listed: those with a hit (about 28% of all), similar ones and a draw of the others.

SMILES	CYP2C9 inh	D1 mod	CYP2C19 inh	CYP2C9 act	hDAT+cocaine	CYP2C19 act
CCN(CC)c1ccc(/C=N/n2c(C)cc(C)cc2=O)cc1	-40	-0.2	46	1.4	0.57	0.5
Cc1cc(OC(=O)N2CCOCC2)cc(C)c1Cl	-25	0.21	6	1.3	-0.06	0.9
O=C(c1ccco1)N(Cc1ccco1)c1ccc(O)cc1	54*	0.92	36	0.5	-0.89	0.6
CCN(CC)CCN(Cc1cc2cc3c(cc2[nH]c1=O)OCCO3)C(=O)NC1CCCCC1	-7	-0.0044	-1	1.1	0.021	1
COc1ccc2nc(SCc3cccnc3)c(C#N)cc2c1	49	.	39	0.5	0.2	0.6
O=C(Nc1nc2n(n1)C(c1ccc(Cl)cc1)CC(c1ccc(Cl)cc1)N2)c1ccco1 (configuration not stated)	82*	-0.7	71*	0.2	1.3	0.3
N#Cc1c(N)c(C(=O)c2ccccc2)n2c1CCC2	-15	-0.25	51*	1.1	0.18	0.5
COc1ccc(S(=O)(=O)Nc2nc3ccccc3s2)cc1	50*	.	8	0.5	-0.47	0.9
Clc1ccc(-c2nnc3n2CCCS3)cc1	-11	.	-11	1.1	-0.37	1.1
COC(=O)c1ccc(-c2sc3nc(N4CCOCC4)c4c(c3c2N)CCCC4)o1	55*	-0.11	57*	0.4	0.026	0.4
COC(=O)C1=C(C)N(CCCCCC(=O)O)C(=O)NC1c1ccccc1 (configuration not stated)	.	.	.	.	-0.45	.
CC1(C)Nc2ccccc2N(CCC(=O)N2CCOCC2)C1=O	14	0.55	3	0.9	1.6*	1
CC1CCN(c2c(NCc3ccc(C(=O)NCC4COc5ccccc5O4)cc3)c(=O)c2=O)CC1 (configuration not stated)	.	-0.21	.	.	0.3	.
C=CCn1c(CNc2ccccc2)nnc1SCC(=O)N/N=C/c1ccccc1O	10	.	-4	0.9	0.66	1
CC(C)C1CCC(C(=O)N[C@H](Cc2ccccc2)C(=O)O)CC1 (some centres not stated)	.	.	.	.	-0.34	.
Cc1ccccc1NC(=O)Cc1nc(CSc2nnc(-c3ccc4c(c3)OCO4)o2)cs1	-8	.	63*	1.1	0.56	0.4
CCOC(=O)Cc1ccc(NC(=O)c2ccc(C(C)(C)C)cc2)cc1	1	.	40	1	-0.33	0.6
Cc1nn(-c2cccc(Cl)c2)c2nc(-c3ccco3)cc(C(=O)O)c12	90*	.	-5	0.1	1.1	1.1
O=C1OCCC1Sc1nc2cc(Cl)ccc2s1 (configuration not stated)	-163	0.83	92*	2.6*	-0.95	0.1
CN(C)C(=O)NC(Nc1ccc(Cl)cc1Cl)C(Cl)(Cl)Cl (configuration not stated)	65*	.	87*	0.3	-0.49	0.1
CC1CCCCN1C(=O)Cc1ccc(Cl)cc1 (configuration not stated)	31	-0.46	96*	0.7	0.0075	0
CC(C)NC(=O)C1CCCN(c2nnc(-n3cccc3)s2)C1 (configuration not stated)	22	0.081	53*	0.8	0.72	0.5
CCc1ccccc1NC(=O)CSc1nnc([C@@H]2CCCN2C(=O)OC(C)(C)C)o1	14	.	29	0.9	0.36	0.7
CCN(C(=O)C1CCN(S(=O)(=O)c2ccc3c(c2)oc(=O)n3C)CC1)c1cccc(C)c1	0	.	10	1	-1.1	0.9
CC1CCCN(C(=O)c2cc(F)c(F)cc2Cl)C1 (configuration not stated)	-12	-0.095	2	1.1	0.35	1
SMILES	CYP2C9 inh	D1 mod	CYP2C19 inh	CYP2C9 act	hDAT+cocaine	CYP2C19 act
CCN(CC)S(=O)(=O)c1ccc(C(=O)OCCN2C(=O)CCC2=O)cc1	45	-4.9*	13	0.6	.	0.9
CC1(C)C(c2ccccc2)=[N+]([O-])CN1O	-9	-0.29	-4	1.1	-0.15	1
Cc1ccc(CCC2C3=C(CCCC3=O)OC3=C2C(=O)CCC3)cc1	75*	.	95*	0.2	0.74	0
O=C(NCc1nc2ccccc2[nH]1)C1=C[C@H](c2ccc(C(F)(F)F)cc2)C[C@H](OCCCCO)O1	.	.	.	.	0.97	.
CCOc1ccc(C2CC(c3ccc(OC)c(OC)c3)n3nc(N)nc3N2)cc1 (configuration not stated)	4	0.0085	3	1	0.19	1
CC(=O)c1ccc(O)c(CC=C(C)C)c1	.	.	.	.	-0.5	.
CC(C)(C)NS(=O)(=O)c1ccc(NS(C)(=O)=O)cc1	41	.	14	0.6	0.94	0.9
CCS(=O)(=O)c1ccc(C(=O)Nc2cccc(Cl)c2)c(Cl)c1Cl	-30	.	0	1.3	0.78	1
O=C(N1CCCC1)N1CCN(c2ncnc3c(-c4ccc(Cl)cc4)nsc23)CC1	-16	0.061	-11	1.2	.	1.1
Cc1ccc(S(=O)(=O)NCC(=O)N(CC(=O)NCC2CCCO2)C2CCCC2)cc1 (configuration not stated)	22	-0.52	14	0.8	0.03	0.9
NC(=O)c1ccc(F)cc1	.	-0.57	.	.	0.4	.
O=C(CN1CCN(Cc2ccccc2Cl)C1=O)NCC1CCCO1 (configuration not stated)	-47	-0.52	0	1.5	-0.57	1
O=S(=O)(c1ccc(Oc2ccccc2)cc1)N1CCOCC1	57*	-0.22	42	0.4	0.35	0.6
Cc1onc(-c2ccccc2Cl)c1C(=O)Nc1cc(=O)n(C)c(=O)n1C	.	-1.1	.	.	-0.25	.
Cc1nnc(NC(=O)c2ccc(C)c(S(=O)(=O)N3CCCCCC3)c2)s1	-9	-2.3	-4	1.1	-0.0044	1
O=C(CSc1nc(-c2ccccc2)cc(=O)[nH]1)N1CCc2ccccc21	69*	0.74	11	0.3	0.56	0.9
CC(C)c1nc(SCC(=O)N2c3ccccc3CC2C)c2ccccc2n1 (configuration not stated)	99*	.	59*	0	-0.47	0.4
COc1cccc(C(=O)Nc2cc(C(F)(F)F)ccc2Cl)c1	-174	.	32	2.7*	0.7	0.7
CNC(=S)N1N=C(c2ccc(C)cc2)CC1c1ccc(Br)cc1 (configuration not stated)	92*	.	55*	0.1	1.1	0.4
COc1ccc(NC(=S)NCCc2ccccc2OC)c(OC)c1	-12	.	99*	1.1	-1	0
